# Screening results (PubChem)
# TSHR agonist – TSH receptor (human) agonism; P16473; HEK293-CNG-TSHR cells (CNG channel as cAMP sensor), membrane potential dye, cAMP; Potency, µM (series often up to 57.1 µM), most hits filed as activators; 0.48% of 73,000 active; AID 926; active = well fitted activation curve with a large enough effect in the main read-out, with a control signal flat, not every such curve was filed as active; inconclusive = small, poorly fitted or top-dose-only effect, or a change in a side signal; inactive = no such curve, though single readings can be large or run the other way; reference of the percent scale not stated here;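 also: the control signal comes from parental cells without the receptor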
#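 HEK 293 cells stably expressing TSHR and a cAMP-gated CNG channel; parental CNG-only cells as counterscreen. Cells preloaded 60 min with membrane potential dye plus 100 uM RO 20-1724, then compound 30 min; fluorescence read at 590 nm.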
# CRE-bla Fsk – alters forskolin-stimulated CRE reporter signaling in CHO cells; CHO CRE-bla reporter (cAMP response element driving beta-lactamase), forskolin EC10, beta-lactamase ratio; Potency, µM (series often up to 38.2 µM), usual class: activators; 2.5% of 71,000 active; AID 662; active = well fitted activation curve with a large enough effect in the signal ratio, with a control signal flat, not every such curve was filed as active; inconclusive = small, poorly fitted or top-dose-only effect, or effect the other way, or a change in a side signal; the % refers to the signal ratio
#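 Titrated compounds plus EC10 NKH 477 on CHO CRE-bla cells, 3 h, 37 °C. CCF4, 2 h RT. Ratio 460/530 nm → AC50.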
# Tau filament bind – binders of human tau filaments. P10636. recombinant tau filaments, thioflavin S fluorescence, 15 h; filaments grown with octadecylsulfate alongside compound. Potency, µM (doses to about 57.1 µM). 2% of 71,000 active. AID 596;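 also: actives lower thioflavin S fluorescence by blocking filaments or displacing dye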
# Target sequence (P10636 whole entry, looked up): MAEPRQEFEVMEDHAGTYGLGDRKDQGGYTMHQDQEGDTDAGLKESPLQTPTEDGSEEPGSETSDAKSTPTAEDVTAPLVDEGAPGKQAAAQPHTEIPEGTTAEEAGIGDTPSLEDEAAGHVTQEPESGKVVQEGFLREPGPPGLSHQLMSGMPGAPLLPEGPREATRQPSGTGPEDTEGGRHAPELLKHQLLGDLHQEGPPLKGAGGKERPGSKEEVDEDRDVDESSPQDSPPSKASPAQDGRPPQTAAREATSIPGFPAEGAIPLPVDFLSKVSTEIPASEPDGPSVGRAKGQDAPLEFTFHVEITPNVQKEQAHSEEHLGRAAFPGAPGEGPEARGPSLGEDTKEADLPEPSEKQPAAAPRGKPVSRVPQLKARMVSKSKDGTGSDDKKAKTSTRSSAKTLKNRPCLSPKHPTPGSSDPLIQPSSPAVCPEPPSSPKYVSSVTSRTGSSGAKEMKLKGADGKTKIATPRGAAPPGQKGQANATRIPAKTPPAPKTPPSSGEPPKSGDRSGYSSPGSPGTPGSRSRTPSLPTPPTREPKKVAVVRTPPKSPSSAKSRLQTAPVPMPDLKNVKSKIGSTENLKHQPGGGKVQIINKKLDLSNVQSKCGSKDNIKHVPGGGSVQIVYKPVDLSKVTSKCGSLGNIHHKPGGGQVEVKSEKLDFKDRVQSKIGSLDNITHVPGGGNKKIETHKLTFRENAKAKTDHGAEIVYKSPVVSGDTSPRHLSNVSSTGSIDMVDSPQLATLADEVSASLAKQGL
#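 His-tagged recombinant human tau (exons 2, 3, 10; 1 uM final) fibrillized with 30 uM sodium octadecylsulfate, 15 h at 37 C, in pH 7.4 HEPES buffer with 10 uM thioflavine S and 5 mM DTT. Reduced ThS fluorescence (450/510 nm) marks activity.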
# ERK AVP block – vasopressin-driven ERK pathway inhibition; HEK293-V1b, vasopressin-stimulated pERK AlphaScreen; Potency, µM (highest dose often 57.5 µM), actives largely listed as inhibitors; 0.99% of 72,000 active; AID 995; also: nearly all actives have a fitted effect of over 55% in size
#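 HEK293 cells stably expressing V1b receptor, seeded overnight in 1% FBS, were treated with compounds for 30 min at 37C, then stimulated 5 min with 25 nM vasopressin; phospho-ERK read by AlphaScreen SureFire after lysis.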
# HEK293 cAMP ctrl – raises cAMP in parental HEK293 cells, TSHR agonist counter-screen; parental HEK293 CNG cAMP sensor, membrane potential fluorescence; Potency, µM (doses to about 57.1 µM), usual class: activators; 2.5% of 73,000 active; also: nearly all actives have a fitted effect of over 55% in size
#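 Counterscreen for endogenous-receptor signalling: CNG-channel HEK 293 cells report cAMP rise by membrane depolarization. After 60 min dye equilibration with 100 uM RO 20-1724, compounds incubated 30 min before bottom-read fluorescence at 590 nm.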
# A number is an active result; . = inactive; ? = inconclusive; / = not tested or not shown; ! = not active in a repeat; [ ] = remark or other dose. Most compounds without a hit are left out; they make up all but 7.4% or so of the library. Unless noted, calls follow the shape of the dose curve; as a rule, active = well fitted curve in the direction sought with a large enough effect; inconclusive = small, poorly fitted or top-dose-only effect, or another doubt; inactive = no such curve, though single readings can be large; an effect the other way counts as inactive or inconclusive.
SMILES,TSHR agonist,CRE-bla Fsk,Tau filament bind,ERK AVP block,HEK293 cAMP ctrl
Clc1ccc(Cl)c(Cl)c1Cl,.,.,.,.,.
COc1ccc(-c2noc(CSc3nc(N)c(-c4ccccc4)c(=O)[nH]3)n2)cc1,/,?,.,12.6µM,.
N#Cc1cccc(NC(=O)N2CCCC3(CCN(C(=O)c4ccco4)CC3)C2)c1,.,?,.,.,.
O=C1[C@H]2[C@H]3[C@H](O)[C@H](O)C/C(=N/OCc4ccccc4)[C@H]3CC[C@@H]2C(=O)N1c1cccc(Oc2ccccc2)c1,.[11.4 µM],/,/,.[11.5 µM],.[11.4 µM]
Cc1ccc(NC(=O)CSCC(N)=O)cc1C,.,?,3.2µM,.,.
Cc1cc(C(=O)NCc2ccccc2)no1,.,.,.,.,.
CCOC(=O)c1cnc(-n2nc(C)cc2C)nc1NC(C)c1ccccc1 (configuration not stated),?,.,.,.,25µM
CN(C)CCNc1ccccn1,.[11.4 µM],.[7.6 µM],.[11.4 µM],.[11.5 µM],.[11.4 µM]
CCOc1ccc2[nH]c(=O)c(CN(Cc3ccc(C)cc3)C(=O)N3CCCC3)cc2c1,?,.,.,.,32µM
Nc1nc(CC(=O)O)cs1,.,.,.,.,.
Cn1nc(C(=O)NCc2cccnc2)c2ccccc2c1=O,.,?,.,.,.
CN(C)c1ccc(NC(=O)CSc2nc3ccccc3c(=O)n2C2CCCCC2)cc1,?,.,?,.,.
CCN1CCN(C(=O)CS(=O)(=O)Cc2nc(-c3ccc(C)cc3)oc2C)CC1,.,.,.,.,.
CCC(C)n1cnc2c(c1=O)c1nc3ccccc3nc1n2Cc1ccc2c(c1)OCO2 (configuration not stated),.,15.8µM,3.16µM,.,.
CC(C)n1cc(/C=C(\C#N)S(=O)(=O)c2ccccc2)c2ccccc21,.,?,7.9µM,.,.
Oc1cc(O)c2c(c1)O[C@@H](c1ccc(O)c(O)c1)[C@H](O[C@@]1(c3cc(O)c(O)c(O)c3)Oc3cc(O)cc(O)c3[C@H](O)[C@@H]1O)C2,.[11.4 µM],.[7.6 µM],.[11.4 µM],.[11.5 µM],.[11.4 µM]
c1ccc(Cc2nnc3sc(-c4ccco4)nn23)cc1,.,.,16µM,/,.
Cc1nc2ccccc2c(=O)n1NS(C)(=O)=O,.,.,.,.,.
COc1ccc(OC)c(Nc2cc(C(=O)NCCCN3CCOCC3)c3ccccc3n2)c1,.[11.4 µM],.,10µM,.,.
CC[n+]1ccc(C)c2cc(S(=O)C(F)(F)F)ccc21 (configuration not stated),.[11.4 µM],.,6.31µM,.,.
Nc1nc2c(ncn2C2OC(CO)CC2O)c(=O)[nH]1 (configuration not stated),/,/,/,.,/
COc1ccc(Oc2ncc3nc(-c4ccc(OC)cc4)c(=O)n(Cc4cccs4)c3n2)cc1,?,?,.,.,?
CCOC(=O)c1c(NC(=O)C(F)(OC)C(F)(F)F)sc2c1CCN(C)C2 (configuration not stated),?,10µM,.,.,?
COCCn1c(=O)c(-c2ccccc2)nc2cnc(N3CCNCC3)nc21,.,?,.,.,.
CCCCOc1cccc(OCCCC)c1C(=O)Nc1cc(C)on1,?,?,.,.,2µM
SMILES,TSHR agonist,CRE-bla Fsk,Tau filament bind,ERK AVP block,HEK293 cAMP ctrl
COc1ccc(Oc2ncc3nc(-c4cccs4)c(=O)n(Cc4cccs4)c3n2)cc1,?,3.2µM,?,.,?
CCOc1cccc(-c2nnc3sc(COc4ccc(Cl)cc4)nn23)c1,?,.,.,.,16µM
c1ccc([C@H](c2cccc3c2ccc2ccccc23)[C@H](c2ccccc2)c2cccc3c2ccc2ccccc23)cc1,.[11.4 µM],.[7.6 µM],.[11.4 µM],.[11.5 µM],.[11.4 µM]
c1ccc(-c2cc(-c3nc(-c4cccnc4)no3)c3ccccc3n2)cc1,.,?,4µM,.,.
CCc1nc(SCc2ccccn2)c2c(=O)n(C)c(=O)n(C)c2n1,.[11.4 µM],2.5µM,.,/,.
COc1ncc2nc(-c3ccccc3)c(=O)n(Cc3cccs3)c2n1,.,13µM,?,.,.
Cc1sc2nc(SCC(=O)NCc3ccco3)n(-c3ccccc3)c(=O)c2c1C,/,.,.,.,.
CCCn1c(-c2ccc(F)cc2)nc2c(NCCCN(CCO)CCO)nc(C)nc21,.,.,.,.,.
N#Cc1nc(-c2cccs2)oc1N1CCN(c2ccccc2)CC1,?,?,.,.,20µM
CCCNC(=O)OC[C@@H]1O[C@H](CCO/N=C(\C)CCN2CCCc3nc(C)c(C)cc32)C=C[C@@H]1Oc1ccc(OC)cc1,.[11.4 µM],/,/,.[11.5 µM],.[11.4 µM]
O=C(O)[C@@H]1[C@@H](C(=O)NCc2ccncc2)[C@@H]2C=C[C@@H]1O2,.[11.4 µM],.[7.6 µM],.[11.4 µM],.[11.5 µM],.[11.4 µM]
CN1CCN(C(=O)c2cc(-c3ccc(O)cc3)on2)CC1,.,.,.,.,.
CCOc1cc2c(cc1OCC)C(c1ccc(O)c(OC)c1)NCC2 (configuration not stated),.,?,.,.,.
O=C1CC(c2cccc(Cl)c2)Cc2nc(N3CCN(c4ccccc4)CC3)ncc21 (configuration not stated),?,.,.,.,?
Cc1noc(C)c1COC(=O)c1cc(=O)[nH]c2ccccc12,.,?,.,.,.
O=c1c(-c2ccc(Cl)cc2)nc2cnc(N3CCOCC3)nc2n1C1CC1,.,?,.,.,.
O=C(O)C[C@H](Cc1ccc2c(c1)OCO2)C(=O)O,.[11.4 µM],.[7.6 µM],.[11.4 µM],.[11.5 µM],.[11.4 µM]
CCOc1ccccc1Nc1ccc(N)cc1S(=O)(=O)O,.[11.4 µM],.[7.6 µM],.[11.4 µM],.[11.5 µM],.[11.4 µM]
COc1cccc(-c2nnc(SCc3ccc(C#N)cc3)n2Cc2ccco2)c1,?,.,.,.,6.31µM
COc1cc(-c2nc(-c3cccc(C)c3)no2)cc(OC)c1OC,/,0.79µM,.[11.4 µM],.,.[11.4 µM]
COCCn1c(CN2CCN(c3ccc(OC)cc3)CC2)nc2c1c(=O)n(C)c(=O)n2C,.,?,.,.,.
c1ccc(CNc2ccnc(-c3ccoc3)n2)cc1,?,.,.,.,?
COc1cc2c(cc1OC)/C(=C/C(=O)N1CCOCC1)NC(C)(C)C2,.,5µM,.,?,.
O=C1[C@@H]2C(c3ccccc3Cl)=NO[C@@H]2C(=O)N1Cc1ccccc1,3.2µM,.,.,.,.
Clc1ccc(N2CCN(Cc3c[nH]c4ncccc34)CC2)cc1,?,?,40µM!,.,.
O=C1CC(c2ccc3c(c2)OCO3)CN1 (configuration not stated),.,.,.,.,.
CCOC(=O)Nc1sc(C(=O)N(CC)CC)c(C)c1C(=O)OCC,/,3.98µM,.,.,.
CC1Cc2nc(SCC(=O)NCc3ccco3)n(Cc3ccccc3)c(=O)c2S1 (configuration not stated),?,10µM,.,/,?
